Screens from PubChem.
HP1b chromo inh – inhibitors of HP1-beta chromodomain binding to methylated histone tails; P83916; AlphaScreen HP1-beta / biotin-H3K9me3 peptide binding; Potency, µM (series often up to 114 µM), hits mostly inhibitors; 390,000 compounds, 0.56% hits; AID 540317; also: nearly all actives have a fitted effect of over 70% in size
Target sequence (P83916 whole entry, looked up): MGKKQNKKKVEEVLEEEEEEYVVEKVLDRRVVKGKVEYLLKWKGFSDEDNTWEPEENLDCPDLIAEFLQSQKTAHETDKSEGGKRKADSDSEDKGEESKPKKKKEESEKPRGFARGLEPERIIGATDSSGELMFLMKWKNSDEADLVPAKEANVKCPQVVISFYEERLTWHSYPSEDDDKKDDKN
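Compound inhibition of the preformed complex between 50 nM HP1-beta and 50 nM biotinylated H3K9me3 peptide was read by AlphaScreen. Buffer was PBS pH 7.4 with 0.01% Tween-20. Incubations ran 30 min at room temperature, with 10 ug/mL donor/acceptor beads.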
Sfp PPTase inh – inhibitors of Bacillus subtilis Sfp phosphopantetheinyl transferase; Q9F4F7; Biochemical Sfp PPTase activity, qHTS; 310,000 compounds, 3.5% hits; Potency, µM, hits mostly inhibitors;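 also: the enzyme is Sfp with the accession as filed and its product quenches rhodamine fluorescence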
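Step 1, compound plus 15 nM Sfp-PPTase, 15 min, room temperature. Step 2, add rhodamine-CoA (5 uM) and BHQ-2-YbbR (12.5 uM). Step 3, read 525/598 nm fluorescence at 0 and 30 min.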
G9a inh – inhibitors of human histone lysine methyltransferase G9a; G9a H3K9 monomethylation, AlphaScreen, 2 h; 350,000 compounds, 8.8% hits; Potency, µM (doses to about 102 µM), actives largely listed as inhibitors; also: nearly all actives have a fitted effect of over 75% in size
Target sequence (Q96KQ7 913-1193 limits assumed): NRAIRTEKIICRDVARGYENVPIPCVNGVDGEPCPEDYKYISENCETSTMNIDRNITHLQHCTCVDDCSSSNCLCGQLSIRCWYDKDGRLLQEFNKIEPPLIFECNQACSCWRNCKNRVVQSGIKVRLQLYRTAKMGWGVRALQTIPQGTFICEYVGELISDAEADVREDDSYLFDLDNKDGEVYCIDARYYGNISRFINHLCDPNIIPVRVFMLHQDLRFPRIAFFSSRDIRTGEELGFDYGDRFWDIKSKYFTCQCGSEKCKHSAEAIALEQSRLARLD
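Quantitative HTS format: methyltransferase activity on a biotin-tagged H3K9 peptide is measured by AlphaScreen, using a rabbit anti-monomethyl-H3K9 antibody with streptavidin donor and anti-IgG acceptor beads. Final levels are 20 nM enzyme, 500 nM peptide, 20 uM SAM; 2 h RT.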
JMJD2A Tudor inh – JMJD2A Tudor domain (human) inhibition; Potency, µM (highest dose often 114 µM), hits mostly inhibitors; AlphaScreen JMJD2A-Tudor / H3K4me3 peptide binding; 390,000 compounds, 4.4% hits; O75164; also: nearly all actives have a fitted effect of over 50% in size
BAZ2B block – blocks human BAZ2B | Q9UIF8 | AlphaScreen BAZ2B-H3K14Ac peptide displacement | Potency, µM (doses to about 114 µM), hits mostly inhibitors | 360,000 compounds, 4.4% hits | AID 504333; also: nearly all actives have a fitted effect of over 60% in size
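BAZ2B 50 nM plus b-H3(5-23)K14Ac 50 nM, PBS pH 7.4/0.01% Tween-20, 30 min RT; compound added (max 110 uM), 30 min RT; streptavidin donor/Ni-chelate acceptor beads 10 ug/mL final, 20 min dark; AlphaScreen read.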
Each line names hits and unclear results; the compound was inactive in the other large screens. In the library only some 12% were active in any assay of this set; here they are far more common. Calls follow the shape of the dose curve; as a rule, active = well fitted curve in the direction sought with a large enough effect; inconclusive = small, poorly fitted or top-dose-only effect, or another doubt; inactive = no such curve, though single readings can be large; an effect the other way counts as inactive or inconclusive.

c1ccc2c(c1)CCN(C1=Nc3cccc4cccc1c34)C2	HP1b chromo inh inconclusive, G9a inh inconclusive, JMJD2A Tudor inh inconclusive, BAZ2B block 32µM
COc1cccc2c1cc1c(=O)n(CC(=O)NCCCN3CCN(C)CC3)nc(C)n12	none
CN(C)c1ccc(NS(=O)(=O)c2cc3c4c(c2)CC(=O)N4CCC3)cc1	HP1b chromo inh inconclusive, JMJD2A Tudor inh inconclusive, BAZ2B block 45µM (no result: G9a inh)
CC(C)CCn1c(SCC(=O)Nc2ccccc2C(F)(F)F)nc2nccnc2c1=O	Sfp PPTase inh inconclusive, G9a inh 6.3µM, BAZ2B block 79µM
CC(C)/C=N/Nc1nc(-c2ccc(Br)cc2)cs1	Sfp PPTase inh 79µM, BAZ2B block inconclusive
CCOC(=O)CN1CC23C=CC(O2)C(C(=O)Nc2ccc(OC)cc2OC)C3C1=O (stereo unspecified)	G9a inh 50µM
N=C1/C(=C/c2ccco2)C(=O)N=C2SC(CC(=O)N3CCCC3)=NN12	G9a inh 40µM, JMJD2A Tudor inh 79µM, BAZ2B block inconclusive
CCCCc1c(C)nc2ccc(Br)cc2c1SCCC#N	G9a inh 28.2µM (no result: HP1b chromo inh, JMJD2A Tudor inh)
COc1ccc(C(C#N)=C2C=CC(=NO)C(C)=C2Cl)cc1	HP1b chromo inh inconclusive, JMJD2A Tudor inh 8.9µM (no result: Sfp PPTase inh, G9a inh, BAZ2B block)
COc1ccc(CNc2ccc3cn[nH]c3c2)c(OC)c1OC	G9a inh 8.9µM, JMJD2A Tudor inh inconclusive, BAZ2B block inconclusive
CCCc1sc(N/N=C/c2ccccn2)nc1-c1ccc(Br)cc1	JMJD2A Tudor inh 50µM
Cc1cccc(CSCCNC(=O)CN(c2ccccc2)S(=O)(=O)N(C)C)c1	none (no result: Sfp PPTase inh)
Fc1cccc(/C=N/Nc2nccnc2Cl)c1	none
CCN1CCN(c2ccc(N=Cc3ccccc3O)cc2)CC1	G9a inh 50µM
COc1ccc(CCNC(=O)c2ccc3c(c2)N(Cc2cc(C)ccc2C)C(=O)c2ccccc2S3=O)cc1OC (stereo unspecified)	none (no result: Sfp PPTase inh)
Cc1ccc(C)c2c(N)c3c(nc12)CCCCC3 (tested in a mixture with another compound)	G9a inh 44.7µM
Oc1ccc2ccccc2c1CNc1ccccc1	JMJD2A Tudor inh inconclusive (no result: Sfp PPTase inh, G9a inh, BAZ2B block)
COc1ccccc1-c1n[nH]c(=S)o1	G9a inh inconclusive
Cc1nnc2ccc(-c3ccc(NS(=O)(=O)c4ccccc4)cc3)nn12	none (no result: Sfp PPTase inh)
CNC(=O)c1c(NC(=O)CCS(=O)(=O)c2ccc(Cl)cc2)sc2c1CCN(C(=O)OC)C2	G9a inh 50µM (no result: Sfp PPTase inh)
Cc1nc(CCN2C(=O)c3ccccc3C2=O)cs1	Sfp PPTase inh 79µM, G9a inh inconclusive
O=C1[C@H](Cc2ccccc2)NCC=CC[C@H](c2ccc(Cl)cc2)N1Cc1ccc(Cl)cc1	none (no result: Sfp PPTase inh, G9a inh, BAZ2B block)
COc1cc(NC(=O)CN2CCN(CC(=O)Nc3ccccc3OC)CC2)cc(OC)c1	G9a inh 45µM
O=C(Cn1nnc2ccccc2c1=O)Nc1cccc(S(=O)(=O)N2CCOCC2)c1	none
Cn1c(CSCc2ccc(Cl)cc2Cl)n[nH]c1=S	none (no result: G9a inh)
CNCCNC[C@H](Cc1cccc2ccccc12)NCCc1ccccc1	JMJD2A Tudor inh inconclusive (no result: Sfp PPTase inh, G9a inh, BAZ2B block)
NC(=S)NN=Cc1nccc2ccccc12	JMJD2A Tudor inh 17.8µM (no result: Sfp PPTase inh, G9a inh, BAZ2B block)
O=C(O)c1cccc(-n2cnc3cccnc32)c1	none (no result: Sfp PPTase inh)
COC(=O)[C@]1(C)N[C@H](c2ccc(-c3ccc(Cl)c(Cl)c3)c(OC)c2)[C@@H]2C(=O)N(C)C(=O)[C@@H]21	G9a inh inconclusive, JMJD2A Tudor inh 89µM (no result: Sfp PPTase inh)
CC(C)CN(C(=O)CCC1CCCCC1)c1c(N)n(CC(C)C)c(=O)[nH]c1=O	none (no result: Sfp PPTase inh)
CCOc1ccc(Br)cc1S(=O)(=O)N1CCC(C(N)=O)CC1	none
Cc1ccsc1CN(C(=O)COc1ccc(Cl)cc1)C1CCS(=O)(=O)C1 (stereo unspecified)	none (no result: Sfp PPTase inh)
Cc1ccccc1CN1c2ccccc2-c2nc(SCC(=O)NCc3ccccc3)ncc2S1(=O)=O	none (no result: Sfp PPTase inh)
Cc1cc2ccccc2n1CCNC(=O)c1cc(C(F)(F)F)cc(C(F)(F)F)c1	none (no result: Sfp PPTase inh)
COc1cc(CN2CCN(Cc3ccc(C)cc3)C(CCO)C2)cc(OC)c1O (stereo unspecified)	G9a inh 45µM
O=c1c(CN2CCN(c3cccc(Cl)c3)CC2)coc2c(Cl)cc(Cl)cc12	Sfp PPTase inh inconclusive, G9a inh inconclusive
